Assay [1] in a line: Quantitative High-Throughput drug screen in 47 multiple myeloma cell lines against the NCATS MIPE library collection: MM1S_ATCC cell viability assay (AID 1918980). Also: nearly all actives have a fitted effect of over 45% in size. In a few lines: (§1)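 Inhibition of viability over 48 h was scored by ATP content (CellTiter-Glo) in 500-cell wells. Zero and full viability were defined by media-only and DMSO-only wells.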
The nature of assay [2]: Quantitative High-Throughput drug screen in 47 multiple myeloma cell lines against the NCATS MIPE library collection: MM1R_ATCC cell viability assay (AID 1918981). Also: nearly all actives have a fitted effect of over 35% in size. In a few lines: as §1
Assay [3] can be described thus: Quantitative High-Throughput drug screen in 47 multiple myeloma cell lines against the NCATS MIPE library collection: LP1_DSMZ cell viability assay (AID 1918982). Also: nearly all actives have a fitted effect of over 35% in size. In a few lines: as §1
Assay [4] can be described thus: Quantitative High-Throughput drug screen in 47 multiple myeloma cell lines against the NCATS MIPE library collection: L363_DSMZ cell viability assay (AID 1918984). Also: nearly all actives have a fitted effect of over 40% in size. In a few lines: as §1
Assay [5] can be described thus: Quantitative High-Throughput drug screen in 47 multiple myeloma cell lines against the NCATS MIPE library collection: KMS34_JCRB cell viability assay (AID 1918985). Also: nearly all actives have a fitted effect of over 40% in size. In a few lines: as §1
Assay [6] is described as follows: Quantitative High-Throughput drug screen in 47 multiple myeloma cell lines against the NCATS MIPE library collection: OCIMY7_PLB cell viability assay (AID 1918987). Also: nearly all actives have a fitted effect of over 65% in size. To be noted: OCI-MY7 myeloma viability, CellTiter-Glo ATP, 48 h; viability (% of DMSO): at 45.8 µM (top of the series). In a few lines: as §1
On the technique in general: Cellular ATP, detected with luciferase, serves as a proxy for viable cell number.

Assay [7] can be described thus: Quantitative High-Throughput drug screen in 47 multiple myeloma cell lines against the NCATS MIPE library collection: OPM1_PLB cell viability assay (AID 1918989). Also: nearly all actives have a fitted effect of over 40% in size. In a few lines:
as §1

Assay [8] is described as follows: Quantitative High-Throughput drug screen in 47 multiple myeloma cell lines against the NCATS MIPE library collection: KMS28PE_JCRB cell viability assay (AID 1918983). Also: nearly all actives have a fitted effect of over 35% in size. In a few lines: as §1
Assay [9] can be described thus: Quantitative High-Throughput drug screen in 47 multiple myeloma cell lines against the NCATS MIPE library collection: SKMM1_PLB cell viability assay (AID 1919863). Also: nearly all actives have a fitted effect of over 35% in size. As to conditions: SKMM1 myeloma viability, CellTiter-Glo ATP, 48 h; viability: active compounds read low. In a few lines: as §1
Assay [10] can be described thus: Quantitative High-Throughput drug screen in 47 multiple myeloma cell lines against the NCATS MIPE library collection: OCIMY5_PLB cell viability assay (AID 1918988). Also: nearly all actives have a fitted effect of over 65% in size. In a few lines:
as §1

As a reminder, the viability is a read-out of living cells in per cent, often relative to untreated cells.

Records with an inconclusive call do not appear. A number with no mark means an inactive call. Active and inactive are the calls of the source. Calls follow the shape of the dose curve; as a rule, active = well fitted cell-killing curve with a large enough effect; inconclusive = small, poorly fitted or top-dose-only effect, or effect the other way; inactive = no such curve, though single readings can be large or run the other way.
Potency is read from the fitted curve at half-maximal effect.

As for `OCC(O)C(O)C(O)CO` (centres undefined), the Potency result in assay [1], in assay [2], in [3], in assay [4], in assay [5] and in assay [6] was “inactive” throughout. Also, the Potency result in [7] is “inactive”.
`NC(=O)c1ncn([C@@H]2O[C@H](CO)[C@@H](O)[C@@H]2O)c1N`: the Potency entry in [1], in assay [2], in [3], in assay [8] and in assay [5] was “inactive” each time. The viability in assay [9] is 159%.
Regarding `CCOC(=O)C=C[C@H](C[C@@H]1CCNC1=O)NC(=O)[C@@H](CC(=O)[C@@H](NC(=O)c1cc(C)on1)C(C)C)Cc1ccc(F)cc1`, the Potency result in assay [1], in assay [2], in [3], in assay [8] and in assay [10] was “inactive” in each case. The viability in [9] is 138%.
For `Nc1nc(=O)n([C@H]2C[C@H](O)[C@@H](CO)O2)cc1F`, the Potency in [1] was 7.4 nM (active); in [5], 2.6 nM (active); in assay [7], 46.9 nM (active). The Potency result in [2], in assay [3] and in assay [10] was “inactive” in each case. Besides, the viability in [9] is 129%.
Take `CC[C@@]1([C@@H]2O[C@@H]([C@H]3O[C@@](O)(CO)[C@H](C)C[C@H]3C)C[C@H]2C)CC[C@H]([C@]2(C)CC[C@]3(C[C@H](O)[C@@H](C)[C@@H]([C@@H](C)[C@@H](OC)[C@H](C)C(=O)O)O3)O2)O1`: the Potency is 182 nM (active) in assay [1]; 229 nM (active) in assay [2]; 64.5 nM (active) in assay [3]; 512 nM (active) in [8]; 229 nM (active) in assay [6]; 102 nM (active) in assay [10]. Moreover, the Potency in assay [7] is 162 nM (active); in assay [9] it was 323 nM (active).
With `Cc1noc(-c2ccc(CSCCC(=O)O)cc2)c1NC(=O)OC(C)c1ccccc1Cl` (centres undefined), the Potency entry in [1], in assay [2], in assay [3], in assay [5] and in assay [7] was “inactive” throughout. For the same compound, the viability in [9] was 124%.
As to `C[C@H]1C[C@H]2[C@@H]3CCC4=CC(=O)C=C[C@]4(C)[C@@H]3C(=O)C[C@]2(C)[C@@]1(O)C(=O)CO`, the Potency result in assay [1], in [2], in assay [3], in assay [8], in assay [10] and in assay [7] was “inactive” each time.
Take `CN(C)CC(=O)N1CCC(c2ccc(NC(=O)c3ncc(C#N)[nH]3)c(C3=CCCCC3)c2)CC1`: the Potency in [1] was 2350 nM (active); in assay [2], 8330 nM (active); in [6], 9350 nM (active); in [10] it was 26400 nM (active); in assay [7] it was 20900 nM (active). Also, the Potency entry in [3] and in assay [5] was “inactive” each time. The viability in assay [9] is 127%.
Take `C#CCC(Cc1cnc2nc(N)nc(N)c2n1)c1ccc(C(=O)N[C@@H](CCC(=O)O)C(=O)O)cc1` (some centres undefined): the Potency in assay [1] was 18.7 nM (active); in assay [2], 11.8 nM (active); in assay [3], 41.8 nM (active); in assay [5], 209 nM (active); in [7], 166 nM (active). For the same compound, the Potency result in assay [8] and in assay [10] was “inactive” in each case. The viability in assay [9] is 117%.
As for `FC(F)c1nc2ccccc2n1-c1nc(N2CCOCC2)nc(N2CCOCC2)n1`, the Potency in assay [1] is 590 nM (active); in assay [2] it was 743 nM (active); in assay [3], 20.9 nM (active); in assay [8], 418 nM (active); in assay [10] it was 1320 nM (active); in assay [7], 469 nM (active). Besides, the Potency in assay [9] was 1480 nM (active).
Regarding `Nc1ncn([C@@H]2O[C@H](CO)[C@@H](O)[C@@H]2O)c(=O)n1`, the Potency in assay [1] was 18700 nM (active); in [2], 14800 nM (active); in assay [8], 20900 nM (active); in assay [4], 5900 nM (active); in [5] it was 11800 nM (active); in assay [6], 3720 nM (active). The results for the Potency in assay [10], in assay [7] and in assay [9] were 9350 nM (active), 11800 nM (active) and 13200 nM (active), respectively.
For the compound `CC(C=CC=C(C)C=CC1=C(C)CCCC1(C)C)=CC=CC=C(C)C=CC=C(C)C=CC1=C(C)CCCC1(C)C`, the Potency is 5900 nM (active) in assay [1]; 16600 nM (active) in assay [2]; 16600 nM (active) in assay [4]; 2090 nM (active) in [6]; 9350 nM (active) in assay [10]. Moreover, the Potency entry in [3] and in assay [7] was “inactive” in each case. In assay [9], the viability is 107%.
`O=C(CN1C(=O)C2(CCCC2)NC[C@H]1c1cc(F)cc(F)c1)Nc1ccc2c(c1)C[C@@]1(C2)C(=O)Nc2ncccc21`: the Potency result in assay [1], in [2], in [3], in assay [4], in [5] and in assay [10] was “inactive” each time. In assay [7], the Potency entry was “inactive”. Further, the viability in assay [9] was 120%.
As to `NC(=O)Nc1cc(-c2ccc(CN3CCOCC3)cc2)sc1C(N)=O`, the Potency was 16600 nM (active) in assay [1]; 20900 nM (active) in assay [2]; 18700 nM (active) in [8]; 5900 nM (active) in assay [4]; 4180 nM (active) in [5]; 37.2 nM (active) in assay [10]. For the same compound, the Potency in [7] was 3720 nM (active); in assay [9] it was 18700 nM (active).
As for `CC(=O)OCC(=O)[C@@]12N=C(C)O[C@H]1C[C@H]1[C@@H]3CCC4=CC(=O)C=C[C@]4(C)[C@@H]3[C@@H](O)C[C@@]12C`, in assay [1], the Potency was 5900 nM (active). Besides, the Potency result in [2], in [8], in assay [5] and in assay [7] was “inactive” in each case. Besides, the viability in assay [9] was 135%.
Regarding `Cc1cnc(NC(=O)Nc2cc(Br)c(C)cc2OC[C@@H]2CNCCO2)cn1`, the Potency was 662 nM (active) in assay [1]; 743 nM (active) in assay [2]; 13200 nM (active) in [8]; 3320 nM (active) in assay [5]; 1480 nM (active) in [10]; 526 nM (active) in assay [7].
